The assay addresses Ubiquitin carboxyl-terminal hydrolase isozyme L5 (Homo sapiens) (UniProt Q9Y5K5). Kind of assay: retest of human UCH37 deubiquitinase inhibitors, confirmation, biochemical, Ub-AMC cleavage rate, fluorescence (AID 624100).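 Also: based on cleavage rate fitted by regression over a 30 min kinetic read; 0% = proteasome plus Ub-AMC and 100% = Ub-AMC without proteasome.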 The settings on record: Proteasome-bound UCH37, Ub-AMC cleavage fluorescence; at 20 µM; stronger effect = higher value.

Drawing on PubChem BioAssay AID624100 (ICCB-Longwood Screening Facility, Harvard Medical School, 2012), this text covers inhibition for 25 compounds.

As a reminder, the inhibition is the relative decrease from the control value, in per cent.

The structures appear in SMILES notation. Some of the results follow. A number with no mark means an inactive call. Active and inactive are the calls of the source.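 The calls were made as follows: active = average inhibition over replicates above about 50%, so the earlier screening hit is confirmed (limit read from the data); inactive = the rest, counted as false positives.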

Sequence of Ubiquitin carboxyl-terminal hydrolase isozyme L5 (Homo sapiens) (Q9Y5K5 whole entry, looked up): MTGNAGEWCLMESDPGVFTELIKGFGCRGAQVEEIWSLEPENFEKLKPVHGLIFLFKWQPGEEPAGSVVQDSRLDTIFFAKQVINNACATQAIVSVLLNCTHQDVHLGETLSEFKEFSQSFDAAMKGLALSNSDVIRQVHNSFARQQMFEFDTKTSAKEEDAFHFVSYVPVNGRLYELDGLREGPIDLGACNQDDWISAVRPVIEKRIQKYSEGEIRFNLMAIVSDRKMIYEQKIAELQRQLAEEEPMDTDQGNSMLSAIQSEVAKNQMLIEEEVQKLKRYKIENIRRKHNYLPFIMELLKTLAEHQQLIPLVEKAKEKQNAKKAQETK

Regarding `CC(C)NC(=O)/C(C#N)=C\c1ccc(N(C)C)c(Br)c1`, the inhibition was 9.32%.
With `CC(OC(=O)c1c(F)cccc1F)C(=O)NCCC1=CCCCC1` (stereo not given), the inhibition is 32.7%.
Then `Cn1ccc(=Nc2ccc(NC(=O)c3ccc(N=c4ccn(C)c5ccc([N+](=O)[O-])cc45)cc3)cc2)cc1`, with 71.3% (active); and `COc1cc(NC(=O)COC(=O)c2ccc([N+](=O)[O-])s2)cc(OC)c1OC`, with 14.6%.
The value for `N#C/C(=C/c1ccc(N2CCOCC2)o1)C(=O)N1CCOCC1` was 29.8%; that for `CC1CCCN(C(=O)c2ccc3c(c2)C(=O)N(CCC2=CCCCC2)C3=O)C1` (stereo not given) was 61% (active).
The value for `O=C(O)C(c1ccccc1)N1C(=O)/C(=C\c2ccc(-c3cccc(Cl)c3)o2)SC1=S` (stereo not given) was 67.4% (active).
`O=C(NC1CCCC1)C(c1ccc(N2CCOCC2)cc1)N(C(=O)c1ccco1)c1ccccc1F` (stereo not given): the inhibition is 4.55%.
The value for `CCN(CC)CCCC(C)n1c2nc(=O)[nH]c(=O)c-2nc2cc(Cl)ccc21` (stereo not given) was 85.1% (active); that for `Cc1ccc(Nc2cc(C)nc3c(C)ccc([N+](=O)[O-])c23)cc1` was 0.827%.
Take `COc1ccc(S(=O)(=O)/N=C2\C=C(NS(=O)(=O)c3ccccc3)C(=O)c3ccccc32)cc1`: the inhibition was 83.7% (active).
Then `CCCCCCCCn1c2c(c(=N)c3c1CCC3)CCCC2`, with 42.2%; and `O=C(/C=C/c1ccccc1)c1ccoc1`, with 8.47%.
The value for `COc1cccc(C2/C(=C(/O)c3ccc(F)cc3)C(=O)C(=O)N2CCN(C)C)c1` (stereo not given) was 12.7%; that for `COc1ccc(Cn2nnc3c(=O)[nH]c(C4CCN(C(=O)c5ccccc5Cl)CC4)nc32)cc1` was 17.8%; that for `COC1=C(N2CCOCC2)C(=O)c2ccccc2C1=O` was 12.6%.
The value for `COCCN1C=C2C(=O)C(C)(OC(=O)C3CCCC3)C(=O)C=C2C=C1c1ccsc1` (stereo not given) was 24.9%; that for `O=c1ccc2c(-c3ccccc3S(=O)(=O)O)c3ccc(O)c(O)c3oc-2c1O` was 36.2%; that for `CC(C)CC[n+]1ccn(C2=C([O-])c3ccccc3C(=O)/C2=N\S(=O)(=O)c2ccccc2)c1` was 29.9%.
Consider `CCOC(=O)c1c(C)[nH]c2c1-c1ccccc1C(=O)C2=O`, for which the inhibition is 90.1% (active).
Then `O=C1C(Cl)=C(Oc2ccccc2)C(=O)c2ccccc21`, with 95.2% (active).
The value for `CC(=O)N1C(=O)/C(=C2\SC(=S)N(NC(=O)c3ccc(O)cc3)C2=O)c2ccccc21` was 63.5% (active); that for `Cc1[nH][nH]c(=O)c1C(c1ccc(-c2ccc(Cl)cc2)o1)c1c(C)[nH][nH]c1=O` was 6.33%.
Then `O=C1Nc2ccc([N+](=O)[O-])cc2C1=Nc1cccc(CO)c1`, with -1.27%; and `O=C(OCC(=O)N1CCN(c2ccccc2)CC1)c1ccc([N+](=O)[O-])s1`, with 22.8%.
